Screens from PubChem.
PrPC surface inh = cell surface PrPC inhibition, primary TR-FRET screen. P04156. TR-FRET read-out. inhibition, % at 13.8 µM. actives 0.43% (n = 370,000); in the data active means inhibition above about 24%; further: 0% = median of the test wells and 100% = reference compound wells
Vc quorum ag = induces V. cholerae light production without autoinducers | V. cholerae BH1578 lux reporter, luminescence, 6 h | activation, % at 18.7 µM | actives 0.16% (n = 350,000); in the data active means activation mostly above about 9.7%, no sharp cut-off
SSB-PriA inh = K. pneumoniae PriA-SSBct interaction inhibition. AID 1272365. AlphaScreen SSBct-PriA binding, biotinylated peptide. actives 0.6% (n = 430,000). inhibition, % at 33 µM; in the data active means inhibition mostly above about 37%, no sharp cut-off; inactive means mostly below about 20%;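 further: plate controls were negative control peptide for no effect and reference peptide for full effect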
CCHF vOTU inh = CCHFV vOTU protease inhibition; AID 651958; inhibition, % at 11.5 µM; actives 0.55% (n = 370,000); Pep-AMC fluorescence; in the data active means inhibition above about 30%; further: 0% = vehicle wells with enzyme and 100% = no enzyme wells
VHR inh abs = blocks human VHR1 dual specificity phosphatase; P51452; recombinant VHR phosphatase, pNPP absorbance; inhibition, % at 13.3 µM; actives 0.52% (n = 290,000); AID 1654; in the data active means inhibition above about 50%
Target sequence (P51452 whole entry, looked up): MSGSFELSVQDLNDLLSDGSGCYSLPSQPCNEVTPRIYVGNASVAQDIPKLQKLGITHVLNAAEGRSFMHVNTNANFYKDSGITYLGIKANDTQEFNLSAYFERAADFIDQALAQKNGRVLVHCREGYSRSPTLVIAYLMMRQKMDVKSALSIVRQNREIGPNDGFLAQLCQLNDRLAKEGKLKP
TcdB inh = blocks C. difficile toxin B glycohydrolase activity | AID 652162 | P18177 | TcdB glycohydrolase enzymatic assay, plate reader | actives 0.24% (n = 350,000) | inhibition, % at 9.99 µM; in the data active means inhibition above about 10%
The depositor's hits bear a star; i = inactive; · = no result given; ! = not confirmed by another sample. The list is not random: actives were taken first. Their share in the collection is about 1.5%.

SMILES	PrPC surface inh	Vc quorum ag	SSB-PriA inh	CCHF vOTU inh	VHR inh abs	TcdB inh
COc1ccc(C(=O)Nc2nc3c(OC)cccc3s2)cc1	·	·	-13	·	·	·
C=C(C)CNC(=S)NNC(=O)c1ccc(Br)cc1	-3	i	7	-25	51*	0
COc1ccc(OC)c2sc(N(CCCn3ccnc3)C(=O)COc3ccccc3)nc12	·	·	73*	·	·	·
COCCN(Cc1ccsc1)C(=O)c1ccc(C(C)(C)C)cc1	·	·	-12	·	·	·
COc1ccc2ncc(C#N)c(N3CCC(C(=O)NCc4cccc(Cl)c4)CC3)c2c1	·	·	-3	·	·	·
Cn1cccc1Cc1nnc(SCC(=O)Nc2ccc3c(c2)OCCO3)n1-c1ccc(Cl)cc1	·	·	80*	·	·	·
O=C(NCc1ccccc1)C1CCN(S(=O)(=O)c2ccc(N3CCCC3=O)cc2)CC1	-2	i	-2	-1	52*	1
CCC(=O)N(CCn1nc(C)cc1C)c1nc2c(C(C)C)cccc2s1	·	·	-20	·	·	·
COc1cccc2sc(N(CCCN(C)C)C(=O)c3ccc(S(=O)(=O)N4CCCc5ccccc54)cc3)nc12	-15	i	20*!	-1	14	-1
COc1ccccc1N1C(=O)Cc2ccccc2C1=O	-4	0	3	30*	-3	-1
COc1ccc(N2C(=O)CC(Sc3ncn[nH]3)C2=O)c(OC)c1 (stereo not drawn)	11	i	-2	55*	-4	·
O=C1OC(c2cccs2)=N/C1=C\c1ccc(-c2cccc(Cl)c2)o1	-6	i	91*	1	-4	·
Cc1ccc([C@H](CNC(=O)C2CCCCC2)N2CCOCC2)cc1	·	·	-1	·	·	·
Cc1ccc(-n2ccc(-c3nn(-c4ccccc4)ccc3=O)n2)cc1	4	-1	5	0	19	3
CC(=O)Nc1ccc(S(=O)(=O)NCC2CCC(C(=O)NCCCN(C)Cc3ccccc3)CC2)cc1 (stereo not drawn)	-4	i	-15	10	-7	2
CCc1ccc(Nc2nc(Nc3cccc(C(F)(F)F)c3)nc(N3CCOCC3)n2)cc1	·	·	-1	·	·	·
O=C(Cc1cccs1)N(Cc1ccoc1)Cc1cccs1	·	·	7	·	·	·
O=C(NCCN1CCOCC1)c1ccc(Cl)c(S(=O)(=O)N2CCCC2)c1	4	-1	39*	-6	41	0
Cc1ccccc1NC(=O)C(C)SCc1ccccc1 (stereo not drawn)	3	0	-11	-11	52*	3
CCOC(=O)c1ccccc1NC(=O)CN1CCC(c2nnc(C)s2)CC1	·	·	0	·	·	·
COc1ccc(C(=S)Nc2ccc(C)cc2)cc1	3	-10	-2	7	20	·
ClCc1nc2ccccc2n1Cc1ccccc1	9	0	-12	-2	2	-10
O=S(=O)(NCCC(O)c1cccc2ccccc12)c1cccs1 (stereo not drawn)	·	·	-1	·	·	·
CN1C(=O)CSc2ccc(NC(=O)N3CCc4ccccc43)cc21	7	-1	11	7	7	16*
CCN(CC)CC(=O)Nc1cc(N(C)C)nc2ccccc12	-9	i	10	-6	-2	4
SMILES	PrPC surface inh	Vc quorum ag	SSB-PriA inh	CCHF vOTU inh	VHR inh abs	TcdB inh
O=C(c1ccc2c(c1)N(Cc1ccccc1)C(=O)c1ccccc1S2)N1CCCC1	0	0	5	-10	20	34*
Cc1ccccc1Cn1cc(NC(=O)c2cc(-c3cccs3)on2)cn1	14	2	-2	1	10	·
COc1cccc(OCC(=O)Nc2cc(NC(=O)COc3cccc(OC)c3)cc(C(=O)O)c2)c1	4	42*	-10	6	18	-1
O=c1sc2ccccc2n1CCOc1ccc2ccccc2c1	·	·	-1	·	·	·
COc1ccc(OC)c(S(=O)(=O)N(C)CC(=O)N2CCc3ccccc3C2)c1	4	-5	-11	5	5	·
COc1ccc(N=c2cc(-c3ccc(OC)cc3)oc3ccccc23)cc1	-3	0	53*	-2	23	·
O=C(NCC1CCN(c2nc3ccccc3s2)CC1)Oc1ccccc1	·	·	-17	·	·	·
